Source: PubChem (National Center for Advancing Translational Sciences (NCATS))
CHX counter: counter-screen hit for Shiga toxin inhibitors, cycloheximide | max response, % | cell reporter, cycloheximide protein synthesis inhibition counterscreen | AID 2314 | 300,000 tested, 12% active; in the data active = max response mostly above about 13%, no sharp cut-off; inactive = mostly below about 14%; note: read at 38.3 µM for the half of the compounds with a filed dose
Shiga inhibitor: blocks Shiga toxin action in Vero cells | Vero cells, Shiga toxin protein synthesis inhibition reporter | inhibition, % at 38.7 µM | 290,000 tested, 9.2% active; in the data active = inhibition mostly above about 28%, no sharp cut-off; inactive = mostly below about 43%
FBPA Giardia inh: Giardia lamblia aldolase inhibition | Potency, µM (titrated, usually from 59.6 µM), most hits filed as inhibitors | 290,000 tested, 0.71% active | purified Giardia FBPA | A8B2U2; note: nearly all actives have a fitted effect of over 55% in size
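40 nM FBPA preincubated 10 min at RT with compound (up to 57.5 uM final), then substrate plus GAPDH/TPI/NAD/arsenate coupling and diaphorase/resazurin added. Fluorescence read after 20 min at RT, 525/598 nm.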
TbPYK inhibitor: blocks Trypanosoma brucei pyruvate kinase. 410,000 tested, 0.12% active. AID 624173. TbPYK enzyme, Kinase-Glo Plus ATP luminescence, 45 min. Potency, µM (highest dose often 76.8 µM), most hits filed as inhibitors. Q57TT1; note: nearly all actives have a fitted effect of over 50% in size
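Assay buffer: 50 mM TEA pH 7.2, 100 mM KCl, 10 mM MgCl2, 0.05% BSA, 0.01% Tween-20. Pyruvate kinase from T. brucei plus substrate met compound, then ADP (130 uM final). Luminescence was read post 45 min RT.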
LmPK inhibitor: LmPK (Leishmania mexicana) enzyme inhibition; Potency, µM (doses to about 57.5 µM), actives largely listed as inhibitors; AID 1721; purified LmPK, Kinase-Glo ATP luminescence, 1 h; 290,000 tested, 0.37% active
Target sequence (Q27686 whole entry, looked up): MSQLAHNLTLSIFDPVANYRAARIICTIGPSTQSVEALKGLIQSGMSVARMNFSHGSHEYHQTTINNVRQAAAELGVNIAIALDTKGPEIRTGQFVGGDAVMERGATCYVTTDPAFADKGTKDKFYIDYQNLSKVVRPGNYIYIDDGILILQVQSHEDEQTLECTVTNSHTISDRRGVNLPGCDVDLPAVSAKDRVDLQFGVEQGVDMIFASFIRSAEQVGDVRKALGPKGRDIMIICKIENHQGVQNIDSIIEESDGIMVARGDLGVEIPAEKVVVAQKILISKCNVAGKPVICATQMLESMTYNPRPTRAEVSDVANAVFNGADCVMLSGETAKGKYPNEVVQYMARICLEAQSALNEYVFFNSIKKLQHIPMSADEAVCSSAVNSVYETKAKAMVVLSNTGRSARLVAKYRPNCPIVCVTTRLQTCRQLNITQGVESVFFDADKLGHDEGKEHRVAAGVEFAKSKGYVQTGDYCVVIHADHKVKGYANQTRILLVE
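Purified LmPK (0.1 nM) with 0.5 mM PEP and 0.1 mM ADP in imidazole buffer pH 7.2 with MgCl2/KCl, 1 h at room temperature. ATP formed was read by luciferase luminescence and normalized to no-enzyme and uninhibited controls.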
RE007 growth inh: less growth of the S. pombe RE007 Vpr strain; S. pombe RE007 Vpr strain, BacTiter-Glo ATP luminescence, 24 h; 360,000 tested, 0.21% active; Potency, µM (doses to about 92.2 µM), hits mostly inhibitors; AID 651644; active = well fitted falling curve with a large enough effect; inconclusive = small, poorly fitted or top-dose-only effect; inactive = no such curve, though single readings can be large or run the other way; note: nearly all actives have a fitted effect of over 50% in size
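Fission yeast strain RE007, carrying one chromosomally integrated HIV-1 vpr copy, was seeded at OD 0.01 in PMG+AL medium with 23 nL pinned compound. After 24 h at 30 °C and 99% humidity, viability was read by BacTiter-Glo luminescence.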
Numbers stand for hits; – = inactive; ? = inconclusive; · = not tested or not shown; + = active, no number; [ ] = another dose, or the depositor's remark. This is one part of a sample in which hits are shown more often than they occur. Unless noted, calls come from the whole dose curve; as a rule, active = well fitted curve in the direction sought with a large enough effect; inconclusive = small, poorly fitted or top-dose-only effect, or another doubt; inactive = no such curve, though single readings can be large; an effect the other way counts as inactive or inconclusive.

SMILES	CHX counter	Shiga inhibitor	FBPA Giardia inh	TbPYK inhibitor	LmPK inhibitor	RE007 growth inh
COc1cccc(-c2nnc3n2N=C(c2c(OC)cccc2OC)CS3)c1	–	–	–	·	·	·
O=S(=O)(c1cccs1)N1CN(Cc2cccs2)c2nc3ccccc3nc21	–	–	–	–	–	–
COc1ccc(NS(=O)(=O)c2ccc(/C=C/C(=O)O)cc2)cc1S(=O)(=O)N1CCOCC1	–	–	–	–	–	–
Cc1nnsc1C(=O)NC1CCCc2c1cnn2-c1ccc(C(C)(C)C)cc1 (centres undefined)	–	–	–	–	–	–
C=CCc1ccc(OCc2ccc(C(=O)Nc3ccc(NC(C)=O)cc3)o2)c(OC)c1	46.8	136.1	–	–	–	–
Cn1c(-c2ccc3ccccc3n2)nc2cnccc21	26.8	49.3	–	–	–	–
c1ccc(CNc2ncn[nH]2)cc1	·	·	·	–	·	–
COc1cccc(C(=O)Nc2ccc(C)cc2)c1	30.0	88.3	–	–	?	–
CCOc1ccccc1NC(=O)CSc1ncnc2c1oc1ccccc12	23	–	–	–	–	–
Cc1cccc2cc(-c3nc4ccc(C(=O)O)cc4[nH]3)c(=O)oc12	25	37	?	–	–	–
COC(=O)/C=C/c1ccc(C(=O)NCC(=O)N[C@@H](CCC(=O)OC)C(=O)N[C@@H](CC(C)C)C(N)=O)cc1	–	–	–	·	·	·
Cc1ccc(NC(=O)CNC(=O)N2CC(=O)Nc3ccccc32)cc1F	–	–	–	–	–	–
O=C(Nc1ccc(C(=O)Oc2ccccc2)c(O)c1)c1ccccc1	28	82	–	–	–	–
Cc1ccc(OCCNC(=O)c2ccc3c(c2)OCO3)cc1	42.3	65.6	–	–	–	–
Cn1c(C(=O)NCc2ccccn2)cc2c(=O)n3ccccc3nc21	28.7	58.4	–	–	–	–
O=C1C2C3C=CC(C4CC34)C2C(=O)N1/N=C/c1ccc([N+](=O)[O-])o1 (centres undefined)	22	–	?	–	–	?
Cc1ccc(-n2ncc(Br)c(Br)c2=O)cc1	–	–	–	–	–	15.8µM
CCCCOC(=O)c1ccc(NC(=O)CSc2nncn2C)cc1	25	–	–	–	–	–
CCCCN(C)C(=O)Cn1c(SCC(=O)Nc2ccc(C)c(C)c2)nc2ccccc21	·	·	·	–	·	·
O=C(COc1ccc(Cl)cc1Br)OCC(=O)c1ccc[nH]1	·	·	·	–	·	–
COc1c(CC=C(C)C)cc(C2CC(=O)c3c(O)cc(O)cc3O2)cc1CC=C(C)C (centres undefined)	+	–	–	–	–	–
COc1ccc(C2CC(c3ccccc3)Oc3ccc(OC)cc32)cc1 (centres undefined)	–	–	–	·	·	·
Cc1cn2c(=O)cc(COc3ccccc3NC(=O)c3ccccc3C)nc2s1	·	·	·	–	·	·
COc1ccccc1-c1nccc(NCc2ccccc2)n1	·	·	–	·	·	·
Cc1ccc(CCNC(=O)Cc2ccc(NC3=NC4CS(=O)(=O)CC4S3)cc2)cc1 (centres undefined)	–	–	–	–	–	–
SMILES	CHX counter	Shiga inhibitor	FBPA Giardia inh	TbPYK inhibitor	LmPK inhibitor	RE007 growth inh
Cc1cccc(NC(=O)Cc2noc3ccccc23)c1	48	74	–	–	–	–
O=C(CSc1nnnn1-c1ccc(Cl)cc1)NC(=O)Nc1ccc2c(c1)OCCO2	29	72	–	–	–	–
COc1cccc(Nc2nc(-c3cccnc3)cs2)c1	53	57	–	–	–	–
O=C(Oc1ccc(F)cc1C(=O)/C=C/c1cccs1)c1cccc([N+](=O)[O-])c1	–	48.9	–	–	–	–
CC(C)(C)C(CN1CCCC1)OC(=O)c1ccccc1 (centres undefined)	–	–	–	–	–	–
CC[C@H](C)[C@H](NC(=O)[C@H](Cc1ccccc1)NC(=O)[C@H](CC(C)C)NC(=O)[C@H](CCSC)NC(=O)[C@H](CCC(=O)O)NC(=O)[C@H](CCC(=O)O)NC(=O)[C@H](CC(=O)O)NC(=O)[C@H](CO)NC(=O)[C@@H]1CCCN1C(=O)[C@H](CCCCN)NC(=O)[C@@H](N)[C@@H](C)O)C(=O)N[C@@H](Cc1ccc(O)cc1)C(=O)NCC(=O)N[C@@H](Cc1cnc[nH]1)C(=O)N[C@@H](Cc1ccc(O)cc1)C(=O)N[C@@H](CCCCN)C(=O)N[C@@H](CCC(N)=O)C(=O)N[C@@H](C)C(=O)N[C@H](C(=O)N[C@H](C(=O)NCC(=O)N[C@@H](CC(=O)O)C(=O)N[C@H](C(=O)N[C@@H](CC(N)=O)C(=O)N[C@H](C(=O)N[C@@H](CCC(=O)O)C(=O)N[C@@H](CCCNC(=N)N)C(=O)N1CCC[C@H]1C(=O)NCC(=O)N[C@@H](CCSC)C(=O)N[C@@H](CC(C)C)C(=O)N[C@@H](CC(=O)O)C(=O)N[C@@H](Cc1ccccc1)C(=O)N[C@H](C(=O)O)[C@@H](C)O)[C@@H](C)O)[C@@H](C)CC)C(C)C)[C@@H](C)O	–	–	–	·	·	·
O=C(Nc1ccc(N2CCOCC2)cc1)c1ccc([N+](=O)[O-])cc1	28.0	84.5	–	–	–	–
Cc1ccc(C(=O)Nc2ccc(CN3CCS(=O)(=O)CC3)cc2)cc1C	36	73	–	–	–	–
Cc1nc2ccccc2n1CCCOc1ccccc1	21	47	–	–	–	–
O=C(NCCc1ccc(F)cc1)c1ccncc1	16	87	·	–	–	–
O=Nc1ccc(NOC(=O)c2ccccc2)cc1	43.6	47.5	–	?	12.6µM	10µM
COc1ccc(-c2nn(C)c3sc(C(=O)N4CCN(c5cccc(Cl)c5)CC4)cc23)cc1OC	·	·	·	–	·	·
O=C(CCCc1ccccc1)NCCS(=O)(=O)N1CCN(c2ccc(F)cc2)CC1	·	·	·	–	·	–
CCCN(C(=O)CSCc1ccccc1C)c1c(N)n(Cc2ccccc2)c(=O)[nH]c1=O	·	·	·	–	·	–
CCOC(=O)CNC(=O)c1sc(NC(=O)c2ccccc2F)nc1C	35	55	–	–	13µM	–
Oc1ccc2ccccc2c1C1Nc2cccc3cccc(c23)N1	–	–	–	–	–	–
CC(C)c1ccc(-c2nnn(CCC(=O)O)n2)cc1	–	–	–	–	–	–
c1ccc2c(CSc3nnc(-c4ccncc4)o3)cccc2c1	–	–	–	–	–	–
N/C(=N\N=C\c1ccc(O)cc1)c1nonc1N	30.0	–	–	–	?	–
Cc1nn(C)c(C)c1/C=N/NC(=O)c1csc2ccccc12	18	–	–	–	–	–
CC(=O)OCc1nc2sc3c(c2c(=O)[nH]1)CCCC3	–	–	–	–	–	?
O=C1NCCc2c1[nH]c1ccccc21	–	–	–	–	–	–
COc1ccc(C(=O)/C=C/c2ccc(C)cc2)c(OC(=O)c2ccc([N+](=O)[O-])cc2)c1	32.1	–	–	–	–	–
COc1ccc(Nc2oc(-c3cccs3)nc2C#N)cc1	61.8	146.1	–	–	–	–
O=C(Nc1ccc(Cl)c(Cl)c1)Nc1ccc([N+](=O)[O-])cn1	–	–	–	–	–	–
SMILES	CHX counter	Shiga inhibitor	FBPA Giardia inh	TbPYK inhibitor	LmPK inhibitor	RE007 growth inh
Cc1cccc(C(=O)NC(=O)Nc2c(C)cc(C)nc2C)c1	21.4	58.3	–	–	–	–
O=C(COC(=O)C1CC1)NCc1ccccc1Cl	16	–	–	–	–	–
COc1c(O)cc2c(c1O)C1OC(CO)C(O)[C@H](O)[C@H]1OC2=O (some centres undefined)	·	·	–	·	·	·
CCNc1nnc(-c2ccncc2)s1	–	–	–	–	–	?
CCCOC(=O)c1ccc(NC(=O)c2ccccc2[N+](=O)[O-])cc1	38	91	–	–	–	–
CCOc1ccc(NC(c2ccccn2)c2oc(CO)cc(=O)c2O)cc1 (centres undefined)	45.9	81.3	?	–	–	–
Cc1ccc(C(=O)NCC(=O)OCc2c(F)cccc2Cl)cc1	·	·	·	–	·	–
COc1ccc(N2CCN(C(=O)CCS(=O)(=O)c3ccc4c(c3)NC(=O)C(C)S4)CC2)cc1 (centres undefined)	–	–	–	–	–	–
CCc1cccc(NC(=O)CNC(=O)N2CC(=O)Nc3ccccc32)c1	26	–	–	–	–	–
C[C@@H]1CN(C(=O)c2cc(COc3cccc(C(F)(F)F)c3)on2)C[C@H](C)O1	–	–	·	–	–	–
